# Compounds with a hit are over-represented: about 6.9% of the library has one in this group of screens.
# HP1b binding inh = HP1-beta chromodomain-methylated histone interaction inhibition; P83916; AlphaScreen HP1-beta / biotin-H3K9me3 peptide binding; Potency, µM (highest dose often 114 µM), without a hit: top-dose activity change, negative = inhibition, most hits filed as inhibitors; hit rate 0.56% among 390,000; AID 540317; further: nearly all actives have a fitted effect of over 70% in size
# Target sequence (P83916 whole entry, looked up): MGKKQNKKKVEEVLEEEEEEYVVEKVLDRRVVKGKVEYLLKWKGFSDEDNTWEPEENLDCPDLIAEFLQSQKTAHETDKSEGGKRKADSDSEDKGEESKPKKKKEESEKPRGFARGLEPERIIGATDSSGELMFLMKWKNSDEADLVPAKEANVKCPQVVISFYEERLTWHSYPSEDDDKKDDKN
#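 Compound inhibition of the preformed complex between 50 nM HP1-beta and 50 nM biotinylated H3K9me3 peptide was read by AlphaScreen. Buffer was PBS pH 7.4 with 0.01% Tween-20. Incubations ran 30 min at room temperature, with 10 ug/mL donor/acceptor beads.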
# JMJD2A Tudor inh = inhibitors of human JMJD2A Tudor domain; hit rate 4.4% among 390,000; AlphaScreen JMJD2A-Tudor / H3K4me3 peptide binding; Potency, µM (highest dose often 114 µM), for the others: top-dose activity change, negative = inhibition, actives largely listed as inhibitors; further: on the % scale 0 is the no-effect control and ±100 the full control effect; nearly all actives have a fitted effect of over 50% in size
# BAZ2B inh = BAZ2B (human) inhibition; Q9UIF8; AlphaScreen BAZ2B-H3K14Ac peptide displacement; Potency, µM (top dose mostly 114 µM), without a hit: top-dose activity change, negative = inhibition, usual class: inhibitors; hit rate 4.4% among 360,000; further: on the % scale 0 is the no-effect control and ±100 the full control effect; nearly all actives have a fitted effect of over 60% in size
#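 Inhibition is scored as reduced AlphaScreen emission. The BAZ2B/b-H3(5-23)K14Ac complex (50 nM each) in PBS pH 7.4, 0.01% Tween-20 meets compound (up to 110 uM) for 30 min at RT before bead addition.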
# PLK1 PBD block = PLK1 (human) polo-box domain binding inhibition; Potency, µM, for the others: max response, negative = inhibition, usual class: inhibitors; P53350; Plk1 PBD binding of FITC phosphopeptide, fluorescence polarization; hit rate 2.8% among 360,000; AID 720504; further: series mostly up to about 57 µM; on the % scale 0 is the no-effect control and ±100 the full control effect; nearly all actives have a fitted effect of over 65% in size
# VDR inhibitor = inhibitors of human vitamin D receptor; VDR-SRC2-3 peptide fluorescence polarization, 2 h; Potency, µM, without a hit: max response, negative = inhibition, most hits filed as inhibitors; hit rate 0.93% among 400,000; further: on the % scale 0 is the no-effect control and ±100 the full control effect
# Target sequence (P11473 whole entry, looked up): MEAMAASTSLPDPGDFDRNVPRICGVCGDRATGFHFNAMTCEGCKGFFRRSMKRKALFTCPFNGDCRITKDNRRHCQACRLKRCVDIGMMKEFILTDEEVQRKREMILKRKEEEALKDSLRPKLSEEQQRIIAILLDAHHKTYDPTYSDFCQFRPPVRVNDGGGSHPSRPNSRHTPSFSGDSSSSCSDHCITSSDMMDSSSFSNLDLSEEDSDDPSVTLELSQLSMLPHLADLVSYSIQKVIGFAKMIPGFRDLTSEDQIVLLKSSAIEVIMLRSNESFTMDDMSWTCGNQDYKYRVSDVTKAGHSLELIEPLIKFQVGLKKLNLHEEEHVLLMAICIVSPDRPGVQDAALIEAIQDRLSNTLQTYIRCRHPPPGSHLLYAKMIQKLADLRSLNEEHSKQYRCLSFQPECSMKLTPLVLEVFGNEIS
#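 Reagent solutions, kept cold and dark, are dispensed first; compounds are then pinned in at 23 nl, plates briefly spun, and incubated 2 h at ambient temperature. Inhibition of VDR–SRC2-3 peptide binding is read by fluorescence polarization.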
# L3MBTL1 inh = blocks human L3MBTL1 | AlphaScreen L3MBTL1–H3K9me1 peptide binding | hit rate 0.66% among 230,000 | Q9Y468 | Potency, µM (series often up to 57.1 µM), inactives show top-dose activity, negative = inhibition, most hits filed as inhibitors; further: on the % scale 0 is the no-effect control and ±100 the full control effect; nearly all actives have a fitted effect of over 60% in size
#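 L3MBTL1 50 nM + b-AHA-H3(1-15)K9me1 75 nM, 30 min RT; compound added, 30 min RT; streptavidin donor/Ni-chelate acceptor beads 10 ug/mL each final, 30 min RT dark; AlphaScreen read.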
# Numbers without * were called inactive; u = inconclusive; x = not tested or not shown; [ ] = another dose, or the depositor's remark. The call rests on the fitted dose curve; in most records, active means well fitted curve in the direction sought with a large enough effect; inconclusive means small, poorly fitted or top-dose-only effect, or another doubt; inactive means no such curve, though single readings can be large; an effect the other way counts as inactive or inconclusive. Potency means the concentration at half of the fitted maximal effect.
SMILES,HP1b binding inh,JMJD2A Tudor inh,BAZ2B inh,PLK1 PBD block,VDR inhibitor,L3MBTL1 inh
O=C(Nc1ccccc1C(=O)Nc1ccccc1C(=O)O)c1ccccc1,18.2%,-7.7%,-24.6%,u,-13.0%,x
COc1ccc(N2CCN(C(=O)c3cc(=O)c4cc(C)ccc4o3)CC2)cc1,-2.5%,-18.3%,-14.0%,-2.4%,-3.1%,x
COc1cc2c(cc1OC)C(COc1ccc3c(C)cc(=O)oc3c1)N(C(=O)c1cc(Cl)ccc1OC)CC2 (stereo not drawn),50.7%,2.4%,1.0%,x,-12.7%,x
CN(C)c1ccc(N=Nc2ccccc2C(=O)OCC(=O)NCC2CCCCC2)cc1,u,7.94µM*,8.91µM*,-7.1%,-22.4%,11.2µM*
O=C(CSc1nnc(-c2ccc(O)cc2)n1Cc1ccco1)N1CCc2ccccc2C1,0.3%,-27.1%,8.6%,-5.3%,-0.7%,1.4%
Cc1cccc(NC(=O)CCN2CCCC(C)C2)c1 (stereo not drawn),51.4%,-2.8%,u,-1.5%,-7.3%,0.0%
CC1=CSC2=NC(=O)/C(=C\c3cccn3-c3ccccc3)C(=N)N12,0.7%,u,-6.7%,-2.3%,2.5%,-10.1%
CC(C)N1CCc2nc(SCC(=O)Nc3cccc(F)c3)[nH]c(=O)c2C1,32.9%,0.0%,-14.1%,x,20.9%,x
N#Cc1nc(-c2ccc(Cl)cc2)oc1N1CCCCC1,-60.0%,u,39.8µM*,-1.5%,10.7%,-14.1%
CCOC(=O)[C@H](CCc1ccccc1)N[C@@H](C)C(=O)N1C(C(=O)O)C[C@@H]2CCC[C@@H]21 (stereo partly drawn),66.7%,-4.8%,5.6%,-10.2%,-8.1%,12.3%
OC[C@@H](O)[C@H](O)C(/C=N/Nc1ccccc1)=N\Nc1ccccc1,u,79.4µM*,u,-18.8%,-23.1%,x
CC(C(=O)Nc1ccc(C(=O)O)cc1)N1C(=O)c2ccccc2C1=O (stereo not drawn),26.3%,-22.5%,6.8%,-0.4%,-1.1%,3.8%
COc1ccc2c3c(c(=O)oc2c1)C1O[C@](c2ccsc2)(Cc2cc(C#N)ccc21)O3,x,x,12.6µM*,x,x,x
COc1ccccc1OCC(=O)N(Cc1ccco1)Cc1ccccc1F,-8.3%,u,-30.1%,x,5.5%,x
c1ccc2c(NCCc3c[nH]c4ccccc34)c3ccccc3nc2c1,-7.1%,50.1µM*,35.5µM*,-5.3%,-24.5%,x
Cc1nc2c(C(=O)NCCc3ccc(Cl)cc3)c[nH]n2c(=O)c1Cc1ccccc1F,11.2%,-31.7%,-30.5%,x,-23.2%,x
COc1cccc(-c2nn[nH]n2)c1O,26.6%,u,56.2µM*,-3.2%,1.6%,7.6%
CCN(CC)c1ccc(C=O)c(OC)c1,7.6%,-0.7%,-13.9%,-16.3%,0.1%,50.7%
Cc1cccc(NC(=O)CNC(=O)COc2ccc(C(=O)c3ccc(F)cc3)cc2)c1C,14.6%,-8.5%,4.0%,1.2%,3.8%,8.7%
O=C(COC(=O)Cc1ccc(S(=O)(=O)N2CCOCC2)s1)NCc1ccccc1,24.0%,-9.8%,-6.5%,-4.4%,7.3%,-1.6%
O=C(O)c1ccccc1C(=O)N1N=C2/C(=C/c3cccc([N+](=O)[O-])c3)CCCC2C1c1cccc([N+](=O)[O-])c1 (stereo not drawn),-5.0%,u,44.7µM*,67µM*,-3.9%,-3.9%
CC(C)(CO)NC(=O)c1ccc2nc(Cc3cccc(Cl)c3)oc2c1,28.4%,-4.8%,-6.1%,-4.9%,-11.2%,-2.2%
O=C(Nc1ccccc1C(=O)NCC1CCCO1)c1ccc(Cl)cc1 (stereo not drawn),34.3%,-1.4%,-0.8%,-3.3%,-3.2%,x
NC(=O)CC(NC(=O)Cc1ccc(Br)cc1)c1ccc(NCc2ccccn2)c([N+](=O)[O-])c1 (stereo not drawn),1.4%,u,79.4µM*,-13.9%,1.7%,x
Cc1sc2ncnc(N(C)CCc3ccccn3)c2c1C,17.8µM*,1.41µM*,25.1µM*,-0.6%,9.5%,x
SMILES,HP1b binding inh,JMJD2A Tudor inh,BAZ2B inh,PLK1 PBD block,VDR inhibitor,L3MBTL1 inh
COc1ccc(S(=O)(=O)N(CC(=O)N/N=C/c2cccs2)c2cc(C)cc(C)c2)cc1OC,1.8%,u,1.7%,-0.4%,0.0%,-6.5%
O=c1c(-c2cccs2)nc2cncnc2n1Cc1ccccc1,x,x,x,x,-12.4%,x
CCCCn1cc(S(=O)(=O)c2ccccc2)c(=O)c2cc(F)c(N3CCC(C)CC3)cc21,28.6%,-13.2%,5.4%,x,2.6%,x
O=C(O)[C@H]1CN(C/C=C/P(=O)(O)O)CCN1,x,x,x,x,4.1%,x
Cc1nc(NS(=O)(=O)c2ccccc2)sc1NC(=O)Nc1ccc(Cl)cc1,-8.6%,u,50.1µM*,u,-9.7%,x
Nc1ccc(Nc2ccccc2)c(Cl)c1,u,u,50.1µM*,-10.7%,-0.4%,-14.0%
O=[N+]([O-])c1ccc(C(O)CN2CCN(c3ccccc3)CC2)cc1 (stereo not drawn),60.1%,-3.0%,2.6%,-10.9%,-2.7%,x
CCCN(CCC)CC(O)Cn1cc(/C=C/C(=O)c2ccc(Br)cc2)c2ccccc21 (stereo not drawn),8.2%,u,-26.4%,x,10.4%,x
S=C1NCCNC(=S)NCCOCCOCCN1,-9.4%,39.8µM*,-16.7%,26.7µM*,8.3%,x
Cc1cccc(CNc2cc(-c3cccnc3)ncn2)c1,x,x,x,x,-5.3%,x
Cc1ccc(-n2c(=O)c3cc4c(=O)n(-c5ccc(C)c(C)c5)c(=O)c4c(C(=O)c4ccc(C(=O)O)cc4)c3c2=O)cc1C,u,12.6µM*,10µM*,29.9µM*,u,x
O=C(O)Cn1c(=O)c(-c2ccccc2)nc2ccccc21,56.1%,-9.6%,5.4%,1.0%,-5.5%,8.7%
CC1(C)Oc2ccc3ccc(=O)oc3c2-c2cn[nH]c21,19.5%,0.0%,-32.5%,3.0%,-8.0%,-2.0%[11.4 µM]
S=C(NCCCN1CCOCC1)NCCCN1CCOCC1,u,7.4%[57.1 µM],6.7%,5.32µM*,u,3.4%
CCOc1cc(CN2CCN(C(=O)c3ccco3)CC2)ccc1OC,u,5.62µM*,50.1µM*,1.7%,5.2%,4.3%
O=C(Nc1cnc2ccccc2c1)N1CCOCC1,-12.5%,-1.5%[11.4 µM],-3.0%,26.7µM*,2.3%,3.2%
CCCCCNC(=O)c1ccc2c(c1)nc(C)n2-c1cccc(C)c1,8.5%,-20.5%,-27.7%,x,-7.4%,x
COc1ccccc1NC(=O)c1cc2ccccc2o/c1=N\O,-7.4%,u,79.4µM*,u,-10.4%,3.7%
c1ccc(CNc2cc(-c3ccoc3)ncn2)cc1,x,x,x,x,12.6µM*,x
N#Cc1nc(-c2ccco2)oc1N1CCN(c2cccc(Cl)c2)CC1,u,u,25.1µM*,-0.5%,9.0%,u
COCCc1nc2ccc(C(=O)N(C)Cc3cccc(-n4nc(C)cc4C)c3)cc2o1,11.2%,-5.8%,-1.6%,-4.3%,-0.8%,x
